Compounds with a hit are over-represented: about 19% of the library has one in this group of screens.
TDP1 block – qHTS Assay for Inhibitors of Tyrosyl-DNA Phosphodiesterase (TDP1) | Tyrosyl-DNA phosphodiesterase 1 (Homo sapiens), Q9NUW8 | recombinant TDP1, AlphaScreen DNA substrate cleavage | Potency, µM (series often up to 130 µM), inactives show top-dose activity change, negative = inhibition, hits mostly inhibitors | 0.28% of 350,000 active | AID 485290, 2010; note: nearly all actives have a fitted effect of over 40% in size
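Here, a 5' biotin and 3' phosphotyrosine-FITC DNA oligonucleotide reports Tdp1 activity: intact substrate bridges AlphaScreen beads, while cleavage leaves a 3' phosphate and drops signal. All incubations at room temperature.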
RORgamma inh – qHTS for inhibitors of ROR gamma transcriptional activity. Drosophila S2 Gal4-RORgamma UAS-luciferase reporter, 20 h. Potency, µM (series often up to 53.6 µM), inactives show at the top dose activity change, negative = inhibition, usual class: inhibitors. 5.4% of 310,000 active. AID 2551, 2010; note: nearly all actives have a fitted effect of over 60% in size
Target sequence (P51450 whole entry, looked up, the tested form may be a part): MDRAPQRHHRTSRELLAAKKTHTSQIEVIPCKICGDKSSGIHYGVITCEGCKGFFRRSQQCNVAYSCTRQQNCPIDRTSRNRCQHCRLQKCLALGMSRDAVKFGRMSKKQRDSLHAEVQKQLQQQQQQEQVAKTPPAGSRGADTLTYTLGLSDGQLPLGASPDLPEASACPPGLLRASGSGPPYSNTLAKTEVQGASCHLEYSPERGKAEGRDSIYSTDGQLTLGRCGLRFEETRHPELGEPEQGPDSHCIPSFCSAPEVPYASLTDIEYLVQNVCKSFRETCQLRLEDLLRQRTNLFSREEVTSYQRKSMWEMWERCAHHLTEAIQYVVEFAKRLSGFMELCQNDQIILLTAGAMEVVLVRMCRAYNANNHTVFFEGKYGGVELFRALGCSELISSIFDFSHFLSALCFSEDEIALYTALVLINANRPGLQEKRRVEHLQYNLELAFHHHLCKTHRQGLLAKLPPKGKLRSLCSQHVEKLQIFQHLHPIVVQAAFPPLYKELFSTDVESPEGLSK
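Schneider cells (Drosophila), stable Gal4 DBD–ROR gamma + UAS-luc; 1 hr cmpd preincubation; Cu2+ induction 700 uM final; 20 hr ambient; luminescence.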
VP16 counter – VP16 counterscreen qHTS for inhibitors of ROR gamma transcriptional activity | Drosophila S2 Gal4-VP16 UAS-luciferase, luminescence, 20 h | AID 2546, 2010 | 3.5% of 310,000 active | Potency, µM (titrated, usually from 53.6 µM), without a hit: at the highest dose activity, negative = inhibition, most hits filed as inhibitors;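 note: Gal4-VP16 expression switched on by copper sulfate through the metallothionein promoter; nearly all actives have a fitted effect of over 50% in size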
DT40 TDP1 CPT – qHTS for Inhibitors of human tyrosyl-DNA phosphodiesterase 1 (TDP1): qHTS in cells in presence of CPT. chicken DT40 Tdp1-/-;hTDP1 cells + 20 nM CPT, ATP luminescence, 48 h. Potency, µM (highest dose often 46.2 µM), for the others: at the highest dose activity change, negative = growth inhibition, most hits filed as inhibitors. 12% of 420,000 active. AID 686979, 2013; note: nearly all actives have a fitted effect of over 55% in size
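Chicken DT40 Tdp1-/- cells complemented with human TDP1, 400 cells/well, exposed to compounds plus 20 nM camptothecin for at least 48 h at 37 C; viability read as ATP content by CellTiter-Glo luminescence.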
TDP1 cell noCPT – qHTS for Inhibitors of human tyrosyl-DNA phosphodiesterase 1 (TDP1): qHTS in cells in absence of CPT. DT40 Tdp1-/- hTDP1 cells, no CPT, ATP luminescence, 48 h. Potency, µM (top dose mostly 46.2 µM), without a hit: at the highest dose activity change, negative = growth inhibition, actives largely listed as inhibitors. 15% of 420,000 active. AID 686978, 2013; note: nearly all actives have a fitted effect of over 55% in size
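Growth of hTDP1-complemented DT40 Tdp1-knockout cells is measured by ATP luminescence after at least 48 hr compound exposure at 37 °C, with DMSO substituting for the 20 nM CPT used in the parallel screen.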
Active calls of the source: *; [ ] = remark or other dose. Calls come from the whole dose curve; as a rule, active = well fitted curve in the direction sought with a large enough effect; inconclusive = small, poorly fitted or top-dose-only effect, or another doubt; inactive = no such curve, though single readings can be large; an effect the other way counts as inactive or inconclusive. % is set by controls: 0 for no effect and ±100 for the full control effect; potency is the fitted concentration of half-maximal effect.

`CCCCC#Cc1ccc2c(c1)COc1c3ccccc3nn1-2` gave TDP1 block 2.4%, RORgamma inh -15.8%, VP16 counter 0.1%, DT40 TDP1 CPT -7.6% and TDP1 cell noCPT inconclusive.
CCOC(=O)C1(C)Oc2ccccc2C(c2ccc(OC)cc2)=C1C(=O)OC (stereo not drawn) was read as TDP1 block -8.2%[56.1 µM], RORgamma inh 8.3%, VP16 counter -0.4%, DT40 TDP1 CPT inconclusive and TDP1 cell noCPT inconclusive.
`Cc1ccn2c(=O)nc(SCC(=O)N3CCC(Cc4ccccc4)CC3)nc2c1` gave TDP1 block -6.0%, DT40 TDP1 CPT inconclusive and TDP1 cell noCPT inconclusive.
`COc1cccc(NC(=O)C(=O)NCC(c2ccco2)N2CCc3ccccc3C2)c1` (stereo not drawn) gave TDP1 block 0.3%, DT40 TDP1 CPT inconclusive and TDP1 cell noCPT inconclusive.
O=C(O)c1ccccc1C=NNc1ccc([N+](=O)[O-])cn1 was read as DT40 TDP1 CPT 7.3% and TDP1 cell noCPT -7.0%.
`Cc1cccc2nc(CSc3nnc4ccccn34)cn12` gave TDP1 block 3.1%, RORgamma inh 11.2µM*, VP16 counter inconclusive, DT40 TDP1 CPT -4.5% and TDP1 cell noCPT 0.5%.
O=C(N/N=C/c1ccc([N+](=O)[O-])cc1)c1ccc(COc2ccccc2-c2ccccc2)cc1 was read as TDP1 block 5.5%, RORgamma inh 8.4%, VP16 counter -6.6%, DT40 TDP1 CPT inconclusive and TDP1 cell noCPT 13µM*.
`O=C(/C=C/c1ccccc1)CCN1CCCCC1` gave DT40 TDP1 CPT 1.16µM* and TDP1 cell noCPT 0.92µM*.
Screening COc1ccc(OCc2nc3c4c(-c5ccccc5)c(-c5ccccc5)oc4ncn3n2)cc1 returned DT40 TDP1 CPT -0.5% and TDP1 cell noCPT -5.4%.
`COC(=O)CSc1nnc(-c2sc3cc(OC)ccc3c2Cl)n1C` gave TDP1 block 2.2%, RORgamma inh 11.2µM*, VP16 counter -2.4%, DT40 TDP1 CPT -2.6% and TDP1 cell noCPT -0.9%.
Screening CN1CCCCCC1C(=O)NCC1Cc2cc(-c3cnccn3)ccc2O1 (stereo not drawn) returned DT40 TDP1 CPT 7.5% and TDP1 cell noCPT inconclusive.
`COc1ccccc1C/C(N)=N/OC(=O)c1cccc([N+](=O)[O-])c1` gave TDP1 block 10.3%, RORgamma inh 10µM*, VP16 counter -24.4%, DT40 TDP1 CPT inconclusive and TDP1 cell noCPT inconclusive.
Cc1cccc(NC(=O)NCC2CCN(c3ccc(S(=O)(=O)N4CCOCC4)cc3)CC2)c1 was read as TDP1 block 11.7%, RORgamma inh -6.2%, VP16 counter 2.3%, DT40 TDP1 CPT inconclusive and TDP1 cell noCPT inconclusive.
Screening Cc1ccc(-n2nc(C)c(C(=O)NCCCN3CCN(c4cccc(Cl)c4)CC3)c2-n2cccc2)cc1 returned TDP1 block 5.6%, DT40 TDP1 CPT 8.2µM* and TDP1 cell noCPT 5.8µM*.
Screening Cc1cnc(C)c(-c2ccc3c(c2)CC(CNC(=O)Cc2c(C)[nH]c4ccccc24)O3)n1 (stereo not drawn) returned DT40 TDP1 CPT 0.517µM* and TDP1 cell noCPT 0.92µM*.
`CCn1c2ccccc2c2cc(NC(=O)c3cc(C)on3)ccc21` gave TDP1 block 3.7%, RORgamma inh -2.3%, VP16 counter 14.5%, DT40 TDP1 CPT inconclusive and TDP1 cell noCPT 18.4µM*.
Screening O=C(Nc1cc(S(=O)(=O)N2CCOCC2)ccc1N1CCOCC1)c1ccccc1Cl returned TDP1 block 0.1%, DT40 TDP1 CPT 5.6% and TDP1 cell noCPT -14.5%.
`O=C(NCC1CCN(Cc2ccc(F)cc2)CC1)c1cc2ccc3cccnc3c2[nH]1` gave TDP1 block -2.1%, DT40 TDP1 CPT 16.4µM* and TDP1 cell noCPT 20.6µM*.
`COc1ccc(/C=N/Nc2nc(N3CCCC3)nc(N3CCCC3)n2)cc1O` gave TDP1 block 3.9%, RORgamma inh 11.2µM*, VP16 counter -7.6%, DT40 TDP1 CPT -21.6% and TDP1 cell noCPT inconclusive.
CC(=O)Nc1ccc(OC(=O)c2ccc(Cl)cc2)cc1 was read as TDP1 block -2.6%, RORgamma inh -5.1%, VP16 counter -15.0%, DT40 TDP1 CPT -14.2% and TDP1 cell noCPT -4.8%.
For CC(CNC(=O)CCS(=O)(=O)c1ccc2c(c1)NC(=O)CO2)c1ccccc1 (stereo not drawn) the results were TDP1 block 0.2%, RORgamma inh 1.0%, VP16 counter -14.2%, DT40 TDP1 CPT -14.4% and TDP1 cell noCPT 2.0%.
`O=C(COC(=O)/C=C/c1ccco1)Nc1ccccc1` gave RORgamma inh -2.7%, VP16 counter 5.8%, DT40 TDP1 CPT -11.9% and TDP1 cell noCPT 2.9%.
For COC(=O)c1[nH]c2cc(OC)ccc2c1NC(=O)CN1CCC(C(N)=O)CC1 the results were TDP1 block 4.4%, RORgamma inh 11.2%, VP16 counter -0.9%, DT40 TDP1 CPT -14.3% and TDP1 cell noCPT -4.4%.
For CCOCCCNCC(=O)Nc1ccccc1N1CCOCC1 the results were TDP1 block 0.0%, RORgamma inh -10.8%, VP16 counter 1.3%, DT40 TDP1 CPT -10.4% and TDP1 cell noCPT 0.0%.
For COCCNC(=O)c1ccc2c(c1)nc(C)n2-c1cccc(F)c1 the results were TDP1 block 6.3%, RORgamma inh -0.8%, VP16 counter 3.3%, DT40 TDP1 CPT -9.3% and TDP1 cell noCPT -5.9%.
O=[N+]([O-])c1ccccc1C=NNC(=S)NN=Cc1ccccc1[N+](=O)[O-] was read as DT40 TDP1 CPT 6.51µM* and TDP1 cell noCPT 3.26µM*.
`CCOc1cnc(C(=O)NNC(=O)C(Br)C(C)C)o1` (stereo not drawn) gave TDP1 block 5.0%, RORgamma inh -19.3%, VP16 counter -4.8%, DT40 TDP1 CPT -3.0% and TDP1 cell noCPT 1.5%.
COc1ccc(CC(=O)Nc2ncc([N+](=O)[O-])s2)cc1OC was read as TDP1 block 2.4%, RORgamma inh 37.3%, VP16 counter 23.0%, DT40 TDP1 CPT inconclusive and TDP1 cell noCPT inconclusive.
Screening Cc1ccc(-n2nc3c(N4CCC(C(=O)N5CCCCCC5)CC4)nnc(C)c3c2C)cc1 returned TDP1 block 0.8%, RORgamma inh -21.2%, VP16 counter -11.2%, DT40 TDP1 CPT 7.31µM* and TDP1 cell noCPT 5.8µM*.
CCOc1ccc(Oc2ccc(S(=O)(=O)N3CCOCC3)cc2N)cc1 was read as TDP1 block -5.3%, RORgamma inh 30.3%, VP16 counter 2.7%, DT40 TDP1 CPT inconclusive and TDP1 cell noCPT inconclusive.
For N/C(COc1ccccc1)=N\NC(=O)c1cccnc1Oc1ccccc1 the results were TDP1 block 10.7%, RORgamma inh inconclusive, VP16 counter 1.41µM*, DT40 TDP1 CPT inconclusive and TDP1 cell noCPT inconclusive.
